# The supplement of paper PMC10849652
# The full data set covers some 8,800 targets. This sample favours those with a hit. About 0.5% of all pairs of compound and target were hits. Values without a mark were called inactive.
# How the values were obtained:
# Assay in all cases: log2 fold change, soluble protein after heating vs DMSO (PISA); higher = thermal stabilisation; K562 lysate, 10 uM; active = over 0.2 and 3.5 SD of the protein, either way, in both replicates (recomputed)
# vemurafenib = compound: CCCS(=O)(=O)Nc1ccc(F)c(C(=O)c2c[nH]c3ncc(-c4ccc(Cl)cc4)cc23)c1F [vemurafenib]
# Procedure, shortened: (§1)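 Soluble protein was defined as the supernatant remaining after 21,000xg for 90 min, following pooling of heated aliquots and adjustment to 0.5% NP-40 at 4°C. Before that, crude K562 extract at 1 mg/mL protein in PBS pH 7.4 with 1 mM MgCl2 was treated with 10 μM compound for 30 min and heated for 3 min across 48°C-58°C. Quantification used TMTpro 16plex LC-MS/MS with channel sums equalised, and values are log-two fold changes in thermal stability relative to solvent controls from duplicates.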
# [1] = compound: CCCS(=O)(=O)Nc1ccc(F)c(C(=O)c2c[nH]c3ncc(Cl)cc23)c1F
# Procedure, shortened: as §1
# barasertib = compound: CCN(CCCOc1ccc2c(Nc3cc(CC(=O)Nc4cccc(F)c4)[nH]n3)ncnc2c1)CCOP(=O)(O)O [barasertib]
# Procedure, shortened: as §1
# [2] = compound: CC[C@@H]1C(=O)N(C)c2cnc(Nc3ccc(C(=O)NC4CCN(C)CC4)cc3OC)nc2N1C1CCCC1
# Procedure, shortened: as §1
# volasertib = compound: CC[C@@H]1C(=O)N(C)c2cnc(Nc3ccc(C(=O)N[C@H]4CC[C@H](N5CCN(CC6CC6)CC5)CC4)cc3OC)nc2N1C(C)C [volasertib]
# Procedure, shortened: as §1
# [3] = compound: CCn1c(C(=O)N(C2CC2)C2CC2)cc2c3c(ncn3C)c(Nc3cc(C)n(C)n3)nc21
# Procedure, shortened: as §1
# [4] = compound: CCn1cc(-c2ccnc3[nH]c(-c4cccc(CN(C)C)c4)cc23)c(-c2ccc(NC(=O)N(C)C)cc2)n1
# Procedure, shortened: as §1
# [5] = compound: CN1CCC(CNc2ccc3ncc(-c4cccc(OC(F)(F)F)c4)n3n2)CC1
# Procedure, shortened: as §1
# saracatinib = compound: CN1CCN(CCOc2cc(OC3CCOCC3)c3c(Nc4c(Cl)ccc5c4OCO5)ncnc3c2)CC1 [saracatinib]
# Procedure, shortened: as §1
# sotrastaurin = compound: CN1CCN(c2nc(C3=C(c4c[nH]c5ccccc45)C(=O)NC3=O)c3ccccc3n2)CC1 [sotrastaurin]
# Procedure, shortened: as §1
# alvocidib = compound: CN1CC[C@H](c2c(O)cc(O)c3c(=O)cc(-c4ccccc4Cl)oc23)[C@H](O)C1 [alvocidib]
# Procedure, shortened: as §1
# Tubastatin A = compound: CN1CCc2c(c3ccccc3n2Cc2ccc(C(=O)NO)cc2)C1 [Tubastatin A]
# Procedure, shortened: as §1
# [6] = compound: CNC(=O)C1=CC=CC=C1NC2=NC(=NC=C2Cl)NC3=C(C=C(C=C3)N4CCOCC4)OC
# Procedure, shortened: as §1
# defactinib = compound: CNC(=O)c1ccc(Nc2ncc(C(F)(F)F)c(NCc3nccnc3N(C)S(C)(=O)=O)n2)cc1 [defactinib]
# Procedure, shortened: as §1
# [7] = compound: CNc1nc(-c2ccc3c(N)n[nH]c3c2)cc(N2C[C@@H](C(=O)NC3CCCCC3)CC[C@H]2C)n1
# Procedure, shortened: as §1
# encorafenib = compound: COC(=O)N[C@@H](C)CNc1nccc(-c2cn(C(C)C)nc2-c2cc(Cl)cc(NS(C)(=O)=O)c2F)n1 [encorafenib]
# Procedure, shortened: as §1
# [8] = compound: COC(=O)[C@H](CCSC)NC(=O)C1=C(C=C(C=C1)NC[C@H](CS)N)C2=CC=CC=C2
# Procedure, shortened: as §1
# alisertib = compound: COc1cc(Nc2ncc3c(n2)-c2ccc(Cl)cc2C(c2c(F)cccc2OC)=NC3)ccc1C(=O)O [alisertib]
# Procedure, shortened: as §1
# [9] = compound: COc1cc2nc(-c3cc(F)ccc3O)nc(N[C@@H]3CNC[C@H]3C(C)(C)O)c2cc1OC
# Procedure, shortened: as §1
# gefitinib = compound: COc1cc2ncnc(Nc3ccc(F)c(Cl)c3)c2cc1OCCCN1CCOCC1 [gefitinib]
# Procedure, shortened: as §1
# Chain of UniProt P35610 (P35610 whole entry, looked up): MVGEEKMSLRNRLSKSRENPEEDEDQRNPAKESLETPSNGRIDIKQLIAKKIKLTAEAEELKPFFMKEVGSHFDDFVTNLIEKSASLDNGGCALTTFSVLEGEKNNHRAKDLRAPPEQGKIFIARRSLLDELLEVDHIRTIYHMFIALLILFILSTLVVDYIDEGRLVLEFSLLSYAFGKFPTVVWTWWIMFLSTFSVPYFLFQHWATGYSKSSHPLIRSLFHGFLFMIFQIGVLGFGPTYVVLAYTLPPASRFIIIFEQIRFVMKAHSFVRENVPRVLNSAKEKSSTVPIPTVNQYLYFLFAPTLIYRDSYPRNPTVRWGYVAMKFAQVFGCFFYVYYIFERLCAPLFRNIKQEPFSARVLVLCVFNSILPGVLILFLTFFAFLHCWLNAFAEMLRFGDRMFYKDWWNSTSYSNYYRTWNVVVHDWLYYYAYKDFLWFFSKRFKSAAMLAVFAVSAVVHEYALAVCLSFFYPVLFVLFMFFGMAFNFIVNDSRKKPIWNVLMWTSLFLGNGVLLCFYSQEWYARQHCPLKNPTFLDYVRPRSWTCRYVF
# Chain of UniProt Q9P289 (Q9P289 whole entry, looked up): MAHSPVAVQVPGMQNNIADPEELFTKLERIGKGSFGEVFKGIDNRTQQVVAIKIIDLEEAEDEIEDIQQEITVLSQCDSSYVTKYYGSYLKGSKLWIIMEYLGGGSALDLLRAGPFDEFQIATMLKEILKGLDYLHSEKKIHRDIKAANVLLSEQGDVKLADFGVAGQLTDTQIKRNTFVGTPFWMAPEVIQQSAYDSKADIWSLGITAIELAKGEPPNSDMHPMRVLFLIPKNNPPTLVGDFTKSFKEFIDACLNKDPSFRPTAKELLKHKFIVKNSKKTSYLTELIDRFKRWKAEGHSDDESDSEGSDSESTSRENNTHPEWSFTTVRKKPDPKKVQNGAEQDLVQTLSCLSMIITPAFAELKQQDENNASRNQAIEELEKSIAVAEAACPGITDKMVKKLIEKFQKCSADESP
# Chain of UniProt Q14542 (Q14542 whole entry, looked up): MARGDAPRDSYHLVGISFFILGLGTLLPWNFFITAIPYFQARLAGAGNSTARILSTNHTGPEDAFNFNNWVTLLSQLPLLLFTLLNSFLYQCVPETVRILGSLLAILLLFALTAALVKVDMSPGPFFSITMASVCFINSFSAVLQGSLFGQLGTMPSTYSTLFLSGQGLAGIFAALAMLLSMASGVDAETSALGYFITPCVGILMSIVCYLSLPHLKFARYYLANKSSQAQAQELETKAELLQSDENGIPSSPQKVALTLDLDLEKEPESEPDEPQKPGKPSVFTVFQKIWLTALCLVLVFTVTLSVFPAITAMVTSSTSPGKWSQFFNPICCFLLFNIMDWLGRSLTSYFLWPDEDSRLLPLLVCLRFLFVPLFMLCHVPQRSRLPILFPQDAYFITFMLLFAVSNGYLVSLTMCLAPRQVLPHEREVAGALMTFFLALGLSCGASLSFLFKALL
# Chain of UniProt Q9UJZ1 (Q9UJZ1 whole entry, looked up): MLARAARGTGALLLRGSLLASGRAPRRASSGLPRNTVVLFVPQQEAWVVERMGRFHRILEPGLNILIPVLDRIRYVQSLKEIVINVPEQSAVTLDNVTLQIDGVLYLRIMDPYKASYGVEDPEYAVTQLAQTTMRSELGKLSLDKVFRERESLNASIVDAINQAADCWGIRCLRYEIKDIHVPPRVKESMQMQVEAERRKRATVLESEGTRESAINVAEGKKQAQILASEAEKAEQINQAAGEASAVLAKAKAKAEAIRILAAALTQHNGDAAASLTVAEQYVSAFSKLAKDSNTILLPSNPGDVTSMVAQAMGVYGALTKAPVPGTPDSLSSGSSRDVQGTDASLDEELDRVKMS
# Chain of UniProt Q8TBC3 (Q8TBC3 whole entry, looked up): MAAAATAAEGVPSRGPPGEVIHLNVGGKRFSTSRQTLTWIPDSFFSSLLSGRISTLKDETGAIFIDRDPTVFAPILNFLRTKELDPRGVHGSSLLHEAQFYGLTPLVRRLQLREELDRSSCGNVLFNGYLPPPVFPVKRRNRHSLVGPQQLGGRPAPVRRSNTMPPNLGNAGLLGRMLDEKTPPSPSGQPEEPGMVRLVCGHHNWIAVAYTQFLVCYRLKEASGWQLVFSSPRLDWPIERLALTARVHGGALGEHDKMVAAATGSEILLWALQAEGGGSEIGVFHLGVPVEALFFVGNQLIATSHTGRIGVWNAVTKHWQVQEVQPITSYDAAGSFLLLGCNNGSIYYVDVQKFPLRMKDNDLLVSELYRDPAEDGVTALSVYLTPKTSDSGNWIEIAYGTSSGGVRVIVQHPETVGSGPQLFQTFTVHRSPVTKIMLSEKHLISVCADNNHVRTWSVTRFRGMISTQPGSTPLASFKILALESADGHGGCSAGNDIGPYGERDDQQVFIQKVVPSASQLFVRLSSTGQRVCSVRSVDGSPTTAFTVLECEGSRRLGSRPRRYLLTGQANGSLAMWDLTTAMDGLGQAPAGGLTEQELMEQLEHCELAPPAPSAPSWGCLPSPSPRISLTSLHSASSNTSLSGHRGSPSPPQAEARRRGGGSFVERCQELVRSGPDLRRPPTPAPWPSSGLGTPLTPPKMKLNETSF
# Chain of UniProt Q15796 (Q15796 whole entry, looked up): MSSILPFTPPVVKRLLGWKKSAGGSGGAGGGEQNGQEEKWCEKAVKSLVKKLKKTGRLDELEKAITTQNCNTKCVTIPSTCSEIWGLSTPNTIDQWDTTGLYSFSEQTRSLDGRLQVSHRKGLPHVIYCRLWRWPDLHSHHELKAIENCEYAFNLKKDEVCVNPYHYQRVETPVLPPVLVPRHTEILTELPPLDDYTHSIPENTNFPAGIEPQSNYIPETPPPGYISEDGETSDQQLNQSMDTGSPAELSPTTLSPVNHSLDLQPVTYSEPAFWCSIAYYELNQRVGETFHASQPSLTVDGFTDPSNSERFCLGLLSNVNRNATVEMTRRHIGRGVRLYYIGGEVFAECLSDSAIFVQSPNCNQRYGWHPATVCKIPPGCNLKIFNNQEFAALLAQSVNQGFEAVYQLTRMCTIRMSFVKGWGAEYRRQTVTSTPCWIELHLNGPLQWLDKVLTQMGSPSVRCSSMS
# Chain of UniProt Q9H2H9 (Q9H2H9 whole entry, looked up): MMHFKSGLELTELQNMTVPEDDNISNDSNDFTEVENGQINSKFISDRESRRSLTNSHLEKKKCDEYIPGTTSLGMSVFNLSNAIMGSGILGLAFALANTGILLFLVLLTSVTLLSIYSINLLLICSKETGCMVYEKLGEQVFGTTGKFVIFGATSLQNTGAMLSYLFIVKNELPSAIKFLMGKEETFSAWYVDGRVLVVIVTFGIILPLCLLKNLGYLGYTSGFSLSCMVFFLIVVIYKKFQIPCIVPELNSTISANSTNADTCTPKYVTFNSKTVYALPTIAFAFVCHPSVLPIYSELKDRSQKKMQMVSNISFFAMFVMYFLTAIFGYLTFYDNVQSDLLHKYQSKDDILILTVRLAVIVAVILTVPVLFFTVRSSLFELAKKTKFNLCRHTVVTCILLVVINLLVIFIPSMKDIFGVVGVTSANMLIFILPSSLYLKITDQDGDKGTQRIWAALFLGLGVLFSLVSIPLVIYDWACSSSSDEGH
# Chain of UniProt P41440 (P41440 whole entry, looked up): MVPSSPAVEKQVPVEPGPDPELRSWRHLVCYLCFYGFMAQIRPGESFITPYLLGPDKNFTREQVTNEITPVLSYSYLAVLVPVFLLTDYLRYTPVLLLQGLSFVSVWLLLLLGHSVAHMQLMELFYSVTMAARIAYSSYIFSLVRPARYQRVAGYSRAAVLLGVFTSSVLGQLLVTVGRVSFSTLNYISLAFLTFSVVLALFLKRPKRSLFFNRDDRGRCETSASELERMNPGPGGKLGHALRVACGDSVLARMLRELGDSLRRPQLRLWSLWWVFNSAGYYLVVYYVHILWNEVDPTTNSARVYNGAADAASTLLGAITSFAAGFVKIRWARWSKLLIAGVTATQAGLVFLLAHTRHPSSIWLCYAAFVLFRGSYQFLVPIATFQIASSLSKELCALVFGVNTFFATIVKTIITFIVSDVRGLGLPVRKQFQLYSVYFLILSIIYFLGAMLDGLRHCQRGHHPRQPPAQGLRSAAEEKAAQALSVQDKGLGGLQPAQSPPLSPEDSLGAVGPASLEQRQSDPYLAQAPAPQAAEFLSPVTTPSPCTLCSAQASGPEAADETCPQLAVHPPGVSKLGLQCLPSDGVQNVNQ
# Chain of UniProt O95926 (O95926 whole entry, looked up): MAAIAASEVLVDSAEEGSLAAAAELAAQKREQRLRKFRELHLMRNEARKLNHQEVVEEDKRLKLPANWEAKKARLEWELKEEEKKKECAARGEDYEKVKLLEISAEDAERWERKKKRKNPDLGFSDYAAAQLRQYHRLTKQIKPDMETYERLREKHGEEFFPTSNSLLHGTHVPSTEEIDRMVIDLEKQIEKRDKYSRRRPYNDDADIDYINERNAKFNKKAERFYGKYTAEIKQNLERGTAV
# Chain of UniProt Q96SB4 (Q96SB4 whole entry, looked up): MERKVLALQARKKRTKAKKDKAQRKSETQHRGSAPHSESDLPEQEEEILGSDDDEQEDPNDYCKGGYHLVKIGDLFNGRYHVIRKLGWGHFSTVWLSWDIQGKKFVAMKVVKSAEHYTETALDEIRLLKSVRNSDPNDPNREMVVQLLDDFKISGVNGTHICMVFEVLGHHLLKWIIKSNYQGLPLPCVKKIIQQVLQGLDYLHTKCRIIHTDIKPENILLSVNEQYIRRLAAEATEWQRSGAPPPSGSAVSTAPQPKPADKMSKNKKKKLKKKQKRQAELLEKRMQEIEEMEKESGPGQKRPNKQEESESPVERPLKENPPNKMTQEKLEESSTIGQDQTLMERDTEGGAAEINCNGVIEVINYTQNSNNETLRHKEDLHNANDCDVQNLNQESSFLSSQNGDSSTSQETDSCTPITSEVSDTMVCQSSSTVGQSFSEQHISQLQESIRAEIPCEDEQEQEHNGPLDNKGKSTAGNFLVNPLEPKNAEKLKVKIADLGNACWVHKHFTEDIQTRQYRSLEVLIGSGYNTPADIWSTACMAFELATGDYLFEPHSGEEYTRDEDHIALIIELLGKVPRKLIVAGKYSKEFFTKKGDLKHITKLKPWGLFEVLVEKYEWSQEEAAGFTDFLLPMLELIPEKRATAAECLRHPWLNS
Target,log2 fold change (vemurafenib),log2 fold change [1],log2 fold change (barasertib),log2 fold change [2],log2 fold change (volasertib),log2 fold change [3],log2 fold change [4],log2 fold change [5],log2 fold change (saracatinib),log2 fold change (sotrastaurin),log2 fold change (alvocidib),log2 fold change (Tubastatin A),log2 fold change [6],log2 fold change (defactinib),log2 fold change [7],log2 fold change (encorafenib),log2 fold change [8],log2 fold change (alisertib),log2 fold change [9],log2 fold change (gefitinib)
SRPK1 (UniProt Q96SB4),0.003,0.029,-0.014,0.093,-0.01,0.008,0.055,-0.072,0.012,0.021,0.286 (active),-0.062,0.189,0.106,0.008,-0.029,0.102,0.006,0.015,0.018
SLC38A1 (UniProt Q9H2H9),0.03,-0.007,0,0.035,0.066,0.008,-0.269 (active),0.102,-0.002,0.024,-0.111,0.022,-0.026,-0.016,-0.054,0.019,-0.045,-0.021,0.011,0.073
STOML2 (UniProt Q9UJZ1),0.026,0.009,0.115,0.043,0.033,-0.015,0.111,-0.047,-0.01,-0.002,-0.017,0.095,-0.009,0.017,0.022,-0.007,-0.055,-0.004,0.052,0.08
SMC6 (UniProt Q96SB8),0.044,0.01,0.014,0.047,-0.031,0.012,-0.036,0.024,0.046,0.027,-0.017,-0.087,0.049,-0.003,-0.004,-0.02,0.045,-0.018,-0.013,0.007
SSB (UniProt E7ERC4),0.111,0,-0.04,-0.281,0.003,-0.134,1.92 (active),-0.377,0.013,-0.012,0.132,0.154,-0.072,-0.285,-0.023,0.081,0.013,-0.091,0.095,0.072
SOAT1 (UniProt P35610),0.047,0.055,0.008,-0.003,-0.009,-0.061,-0.063,-0.062,0.016,0.019,-0.033,0.086,0.036,-0.022,-0.002,0.065,0.123,-0.014,-0.076,0.047
SLC11A2 isoform 3 (UniProt P49281),-0.009,0.043,0.019,0.073,0.026,0.036,-0.082,0.074,0.028,-0.012,-0.032,-0.047,0.031,-0.001,-0.008,0.063,-0.027,0.128,0.021,0.295 (active)
STK4 (UniProt Q13043),0.058,0.047,0.029,0.002,-0.046,0.023,-0.019,0.168,0.029,0.199,0.011,-0.095,0.365,0.231,0,-0.073,-0.055,0.051,0.257,0.002
SHKBP1 (UniProt Q8TBC3),0.079,-0.017,0.03,-0.038,0.033,-0.058,-0.093,0.103,0.013,0.017,-0.038,-0.018,-0.002,0.115,0.046,-0.05,0.274 (active),0.019,0.001,0.023
STK26 (UniProt Q9P289),0.021,-0.008,-0.009,-0.032,-0.064,0.037,-0.045,-0.048,-0.02,0.006,0.027,-0.041,0.003,0.008,-0.06,0.001,0.009,-0.004,0.022,-0.016
SLC29A2 (UniProt Q14542),0.003,0.012,0.029,0.049,-0.041,-0.079,-0.729 (active),0.206,-0.004,0.013,-0.134,-0.018,0.187,-0.011,-0.042,0.025,0.007,-0.031,0.008,0.046
SMAD2 (UniProt Q15796),-0.027,0.074,0.03,-0.031,-0.006,-0.027,0.025,-0.003,0.017,-0.002,-0.058,0.009,0.167,0.01,0.038,-0.01,0.03,-0.069,0.006,0.016
SMARCA4 (UniProt P51532),0.011,0.006,0.038,-0.058,-0.024,0.02,-0.044,-0.024,0.011,0.034,0.004,-0.078,-0.007,0.002,-0.003,0.021,0.056,0.019,-0.002,-0.001
SLC19A1 (UniProt P41440),0.028,-0.005,0.059,0.014,0.047,-0.036,-0.203,0.165,0.019,0.025,-0.106,0.047,0.025,0.01,0.037,0.011,-0.018,-0.005,0.039,0.026
SYF2 (UniProt O95926),-0.012,-0.042,-0.039,0.096,0.038,-0.044,-0.043,0.028,0.015,-0.008,0.004,0.039,0.103,-0.034,0.049,0.038,0.033,0.018,0.058,0.038
SYPL1 (UniProt Q16563),-0.006,-0.019,0.076,0.004,0.032,-0.011,-0.418 (active),0.194,0.01,0.023,-0.132,0.057,-0.007,-0.014,0.029,0.013,-0.022,0.016,0.012,-0.033
